{
  "source": "PubChem BioAssay (NCI)",
  "note": "The panel holds about 83,000 compounds, 20% with a hit somewhere; the sample as a whole holds those more often.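 Note: values are percent growth. 100 is the growth of untreated cells, values between 100 and 0 indicate rising inhibition; between -100 and 0 indicates cell death.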 Values without a mark were called inactive. Activity calls are given as the source filed them. The calls were made as follows: active = growth percent below 10; inactive = the rest.",
  "data": [
    {"test_system": "MDA-MB-468 breast", "test": "NCI-60 one-dose screen, 48 h (100 = growth as untreated, 0 = no growth, -100 = all killed)", "details": "10 µM unless noted", "values": [
      {"smiles": "COC1C[C@H](O[C@@H]2C[C@H](O[C@@H]3C[C@H](O[C@@H]4C(=O)c5c(cc6cc(O[C@H]7C[C@@H](O[C@H]8C[C@@H](O)[C@H](O)C(C)O8)[C@H](O)C(C)O7)c(C)c(O)c6c5O)C[C@H]4C(OC)C(=O)[C@@H](O)[C@@H](C)O)OC(C)[C@H]3O)OC(C)[C@@H]2O)OC(C)[C@@H]1O", "note": "(stereo partly specified)", "growth": "-55% (active)"},
      {"smiles": "COc1ccc(C(=O)/C=C/c2cc3ccccc3[nH]c2=O)cc1", "growth": "17.6%"},
      {"smiles": "C=C(C)[C@@H]1CC[C@]2(COCCC#N)CC[C@]3(C)[C@H](CC[C@@H]4[C@@](C)(CCCNCCC#N)[C@H](C(=C)C)CC[C@]43C)[C@@H]12", "growth": "16.3% [100 µM]"},
      {"smiles": "CCOC(=O)Cc1cc(Br)c(OCc2ccccc2)c(Br)c1", "growth": "110%"},
      {"smiles": "COc1ccc(Cn2cc(COc3cc(/C=C/C(=O)c4cc(OC)c(OC)c(OC)c4)ccc3OC)nn2)cc1", "growth": "49%"},
      {"smiles": "COc1cc(CNS(=O)(=O)c2ccc(C)cc2)ccc1OCc1cn(-c2ccc(F)cc2)nn1", "growth": "62.3%"},
      {"smiles": "Nc1nc(=S)ss1", "growth": "101%"},
      {"smiles": "O=C(CCCCC(=O)Oc1c(Cl)cc(Cl)cc1[N+](=O)[O-])Oc1c(Cl)cc(Cl)cc1[N+](=O)[O-]", "growth": "113%"},
      {"smiles": "Cc1n[nH]c(C)c1N=Nc1cccc2c1C(=O)c1ccccc1C2=O", "growth": "96.2%"},
      {"smiles": "Cc1ccc(/C=C2\\COc3ccc(O)cc3C2=O)cc1", "growth": "91.4%"},
      {"smiles": "CCCCNC(=O)Oc1ccc(/C(=C(/C)Cc2ccc(OC)cc2)c2ccc(OCCN3CCCCCC3)cc2)cc1", "growth": "69.2%"}
    ]}
  ]
}
